A selection: hits, their analogues and other compounds. The true share with any hit is near 5%.
Vaccinia Venus – qHTS for Stage-Specific Inhibitors of Vaccinia Orthopoxvirus: Venus Reporter Primary qHTS. 0.46% of 330,000 active. AID 720580, 2013. Vaccinia virus Venus reporter expression, fluorescence. Potency, µM (series often up to 36.5 µM), for inactives: top-dose activity change, negative = inhibition, most hits filed as inhibitors; calls by dose curve; tested in A549 cells; note: potency is the fitted concentration of half-maximal effect; nearly all actives have a fitted effect of over 30% in size
VACV mCherry inh – qHTS for Stage-Specific Inhibitors of Vaccinia Orthopoxvirus: mCherry Reporter Primary qHTS; Vaccinia virus mCherry reporter infection, fluorescence; 0.63% of 310,000 active; Potency, µM (titrated, usually from 36.5 µM), for the others: top-dose activity change, negative = inhibition, usual class: inhibitors; calls by dose curve; tested in A549 cells; note: potency is the fitted concentration of half-maximal effect; nearly all actives have a fitted effect of over 35% in size
Tb PYK inh – qHTS of Trypanosoma Brucei Inhibitors | pyruvate kinase (Trypanosoma brucei), Q57TT1 | TbPYK enzyme, Kinase-Glo Plus ATP luminescence, 45 min | Potency, µM (top dose mostly 76.8 µM), inactives show at the highest dose activity, negative = inhibition, usual class: inhibitors | 0.12% of 410,000 active; note: potency is the fitted concentration of half-maximal effect; nearly all actives have a fitted effect of over 50% in size
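Enzyme and substrate buffer are dispensed first and compound is pin-transferred. ADP at 130 uM final then starts the reaction, which runs 45 min at room temperature. Detection reagent is added for 10 min before luminescence is imaged.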
LmPK inh – qHTS Assay for Inhibitors of Leishmania Mexicana Pyruvate Kinase (LmPK). 0.37% of 290,000 active. AID 1721, 2009. Potency, µM (titrated, usually from 57.5 µM), for inactives: top-dose activity change, negative = inhibition, usual class: inhibitors. purified LmPK, Kinase-Glo ATP luminescence, 1 h; note: potency is the fitted concentration of half-maximal effect
Target sequence (Q27686 whole entry, looked up): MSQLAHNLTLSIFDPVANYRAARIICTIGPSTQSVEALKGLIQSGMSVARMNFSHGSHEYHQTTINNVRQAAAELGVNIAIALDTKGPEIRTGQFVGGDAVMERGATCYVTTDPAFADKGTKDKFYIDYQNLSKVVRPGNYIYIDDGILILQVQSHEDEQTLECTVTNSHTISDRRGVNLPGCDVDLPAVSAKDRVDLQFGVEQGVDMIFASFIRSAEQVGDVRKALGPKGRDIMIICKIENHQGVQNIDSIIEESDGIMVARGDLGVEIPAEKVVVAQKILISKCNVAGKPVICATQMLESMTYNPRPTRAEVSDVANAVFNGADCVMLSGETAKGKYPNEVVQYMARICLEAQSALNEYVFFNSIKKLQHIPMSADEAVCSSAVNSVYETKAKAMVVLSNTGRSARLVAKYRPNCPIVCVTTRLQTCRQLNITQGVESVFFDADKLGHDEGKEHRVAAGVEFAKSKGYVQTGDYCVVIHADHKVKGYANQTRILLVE
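Screened at intermediate enzyme activity to detect both inhibitors and activators: LmPK at 0.1 nM, with a 0.5 nM enzyme column as activation reference. PEP 0.5 mM, ADP 0.1 mM; ATP detected by luminescence after 1 h.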
HCMV antiviral – qHTS Assay for inhibitors of the human cytomegalovirus (HCMV); HFF cells, HCMV-luciferase reporter, 72 h; hits give low values; activity change, negative = inhibition, % at 57.5 µM; 4.5% of 410,000 active; AID 1259415, 2018; in the data active = activity change below about -60%; inconclusive = no clear call, values can overlap the other calls; inactive = above about -39%
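Human foreskin fibroblasts infected with luciferase-reporter HCMV at MOI 1 PFU/cell, compounds at two doses. Luciferase measured 72 h post infection; normalized to buffer-only basal and Salinomycin (10uM) controls.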
The depositor's hits bear a star; i = inactive; ? = inconclusive; nt = no result shown; ! = a repeat was not active. Unless noted, calls come from the whole dose curve; as a rule, active = well fitted curve in the direction sought with a large enough effect; inconclusive = small, poorly fitted or top-dose-only effect, or another doubt; inactive = no such curve, though single readings can be large; an effect the other way counts as inactive or inconclusive. % is set by controls: 0 for no effect and ±100 for the full control effect.

SMILES	Vaccinia Venus	VACV mCherry inh	Tb PYK inh	LmPK inh	HCMV antiviral
CCOc1cc(CNCCc2c[nH]c3ccccc23)cc(Cl)c1OCC	11.2µM*	?	-3.6%	-0.5%	-62.8*
CCOC(=O)N1CCC(NC(=O)c2ccc3c(c2)N(Cc2ccc(Cl)cc2)C(=O)c2ccccc2S3=O)CC1 (stereo unspecified)	?	?	1.2%	nt	-82.0*
CCOC(=O)c1cccc(NS(=O)(=O)c2ccc(-c3coc(C)n3)cc2)c1	2.6%	0.8%	1.5%	nt	19.2
Cc1ccc(Cl)cc1NS(=O)(=O)c1ccc2c(c1)NC(=O)C(C)C(=O)N2 (stereo unspecified)	-7.8%	-7.1%	-0.4%	-2.9%	8.1
CCc1nc2ccc(C(=O)N3CCN(S(=O)(=O)CC)CC3)cn2c1N(CC)CCOC	18.1%	37.1%	0.6%	nt	-5.0
Cc1cccnc1C(NC(=O)C1CCN(Cc2cn(C)c3ccccc23)CC1)c1ccc(Cl)cc1 (stereo unspecified)	11.2µM*	14.1µM*	7.6%	nt	6.8
O=C(Cn1c(-c2cccs2)cc2cc(F)ccc21)N1CCCCC1	-10.1%	-6.9%	-7.8%	nt	-10.3
Cc1ccnc2nc(C(=O)Nc3ccc(S(=O)(=O)N4CCCC4)cc3)nn12	nt	nt	-9.6%	1.5%	-20.0
Cn1cnc([N+](=O)[O-])c1Oc1ccc2ccccc2c1	7.94µM*	6.31µM*	-0.1%	-7.1%	23.1
COc1ccc([C@H]2/C=C\CN(C(=O)CC(C)(C)C)[C@@H](C)C(=O)N2Cc2ccc(F)cc2)cc1	-10.8%	i	-4.9%	nt	-60.0*
O=C(NCCN1CCCCC1)c1cc(COc2c(F)cccc2F)on1	-20.1%	-19.1%	2.9%	-1.6%	-15.6
O=C(CCl)NCCCN(C(=O)C(Cl)Cl)c1ccc([N+](=O)[O-])cc1	nt	nt	6.0%	6.0%	-103.2*
CC(NS(=O)(=O)c1ccccc1)C(=O)NC1CCCC1 (stereo unspecified)	3.7%	i	-11.7%	-9.2%	5.0
CC=Cc1cc2c(c(=O)o1)C(=O)C(O)C(C)O2 (stereo unspecified)	-11.5%	-9.1%	0.0%	nt	45.3
Cc1cccc(-c2noc(CN(C(=O)c3ccc4c(c3)OCO4)C(C)C)n2)c1	-20.0%	-23.3%	-7.1%	-6.9%	0.4
Brc1ccc(Oc2ccc(Br)cc2Br)c(Br)c1	-4.5%	i	1.7%	nt	49.2
COc1cc(C2C3=C(COC3=O)Oc3cc4c(cc32)OCO4)cc(OC)c1OC(C)=O (stereo unspecified)	?	?	-4.3%	nt	-69.1*
O=C(Nc1cccc(S(=O)(=O)NC2=NCCCCC2)c1)c1cc(-c2ccccc2Cl)nc2ccccc12	-23.6%	-6.8%	4.2%	0.1%	-63.7*
COc1ccccc1N/N=C/c1ccc2c(c1)OCO2	nt	nt	-7.0%	-9.7%	-70.5*
COc1cccc2c1C(=O)c1c(O)c3c(c(O)c1C2=O)CC(O)(C(C)=O)CC3OC1CC(O)C(O)C(C)O1 (stereo unspecified)	i	280.7%	-17.5%	nt	-100.7*
CC(C)NC(=O)C1CCN(C2CCN(C(=O)/C=C/c3cccs3)CC2)CC1	-6.2%	i	-1.5%	-0.2%	0.0
COc1cc2cccc(OC)c(=O)c2c(O)c1OC	-10.0%	i	3.0%	-3.8%	147.2
O=C(CSc1nc2ncc(Br)cc2[nH]1)c1cccc([N+](=O)[O-])c1	-7.8%	-12.5%	8.7%	0.7%	-2.3
O=C(C1CCN(c2ncnc3c2nc2n3CCCCC2)CC1)N1CCN(c2ccc(Cl)cc2)CC1	-6.7%	i	0.0%	nt	?
CCOC(=O)N1CCC(NCCNC(=O)c2ccccc2)CC1	-12.1%	i	5.3%	-11.9%	-70.0*!
SMILES	Vaccinia Venus	VACV mCherry inh	Tb PYK inh	LmPK inh	HCMV antiviral
COc1ccc2nc(-c3ccc(N)cc3)[nH]c2c1	-13.3%	-13.5%	-12.1%	?	28.7
CC(=O)c1cccc(NS(=O)(=O)c2ccc(C(=O)Nc3ccccc3)cc2)c1	-20.0%	-0.3%	1.8%	-7.6%	-75.8*
CC(C)(C)c1ccc(OCC(=O)NCC2(N3CCOCC3)CCCCC2)cc1	-20.3%	-24.8%	6.5%	nt	-72.7*
COc1ccc(OC)c(/C=N/n2c(-c3n[nH]c4c3CCC4)n[nH]c2=S)c1	-17.7%	-24.0%	3.55µM*	-10.1%	48.2
Cc1cccc(-c2ccc([N+](=O)[O-])cc2CN2CCN(c3ncc(Cc4ccccc4)cn3)CC2)c1	-10.4%	?	nt	nt	42.0
CC(=O)N(O)c1ccc(C=Cc2ccccc2)cc1	-29.5%	?	-8.3%	nt	-98.8*
Cc1ccc(CNC(=O)c2ccc3nc4[nH]c5ccccc5c4nc3c2)cc1	nt	nt	nt	4.3%	-101.9*

High-throughput results: PubChem BioAssay, National Center for Advancing Translational Sciences (NCATS)
